Here are results for 56 molecules from PubChem BioAssay AID977606 (Broad Institute, 2014).

Screen size: about 1,500 compounds; about 430 (29%) were called active. A selection follows. Results with a measured potency or affinity are listed apart. Values without a mark were called inactive. How the calls were made is not given here.

A short description of the test: insulin secretion activators without glucose, dose response, counter-screen for glucose-dependent insulin secretion activators, cell-based, INS-1E, Gaussia luciferase, luminescence, cherry-pick (AID 977606).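 Further: 0% = median of neutral control wells.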 Conditions: INS-1E Gaussia luciferase insulin secretion, no glucose, 100% = twice neutral-control luminescence; series mostly up to 35 µM; activation: at the top concentration. For orientation: A counterscreen serves to expose hits that act by an unwanted route or on another target.
As to `O=S(=O)(c1ccc(NCCCO)nc1)N1CCOCC1`, the “activation” value was -4.23%.

`CCOc1ncccc1C(=O)OCC(=O)NCCc1ccc(S(N)(=O)=O)cc1`: the “activation” value was -1.58%.

As to `CCOC(=O)c1cn(-c2ccccc2)nc1-c1ccncc1`, the “activation” value is 16.9%.

`COCCNc1nc(NCCCN(C)C)c2sccc2n1`: the “activation” value was -7.39%.

Consider `CCCc1nnc2n1N=C(c1ccc(OC)c(OC)c1)CS2`, for which the “activation” value is -7.53%.

As to `O=S(=O)(c1cccs1)N1CN(C2CCCCC2)c2nc3ccccc3nc21`, the “activation” value was -1.77%.

As to `Cc1nc(N)c(C#N)c(-c2cccnc2)c1-c1ccccc1`, the “activation” value was -1.76%.

As to `O=C1NC(c2ccccc2)c2c(-c3ccccc3)n[nH]c21` (stereo unspecified), the “activation” value is 4.52%.

For `C=CCN1C(=O)c2n[nH]c(COC)c2C1c1ccc(F)cc1` (stereo unspecified), the “activation” value is 28.3%.

Turning to `CNC(=O)C(=O)NCC1OCCCN1S(=O)(=O)c1ccc(F)cc1C` (stereo unspecified), the “activation” value is 6.38%.

As for `COc1ccc(-c2ocnc2C(=O)Nc2ccc(N3CCOCC3)cc2N2CCOCC2)cc1OC`, the “activation” value is -16.6%.

Regarding `O=C(Cc1ccsc1)NNC(=O)c1ccccc1Cl`, the “activation” value is -8.88%.

On to `C/C=C1\COC(C(=O)NCc2ccccc2)(C(F)(F)F)C=C1C=C(C)C` (stereo unspecified), for which the “activation” value is 12.9%.

In the case of `CCC(CC)NC(=O)CN1CCN(S(=O)(=O)c2cccs2)CC1`, the “activation” value is -5.53%.

Consider `COc1ccc(CCNC(=O)CCCc2nnc3n(C)c(=O)c4sccc4n23)cc1OC`, for which the “activation” value is 20.7%.

Regarding `Cc1cc(Oc2cccnc2)ccc1NC(=O)Cc1cn(C)c2ccccc12`, the “activation” value was -5.92%.

Take `Cc1ccc2c(c1)N(C(C)C(=O)NCc1cccs1)C(=O)CO2` (stereo unspecified): the “activation” value was -11.5%.

For `CCCn1c(C)cc(C)c(C#N)c1=O`, the “activation” value was 2.75%.

As to `COc1ccccc1-c1cnc2c(c1)C(=O)N([C@H](C)CO)C[C@@H](C)[C@@H](CN(C)C(C)=O)O2`, the “activation” value was 33.6%.

Take `C[C@H]1CN([C@@H](C)CO)C(=O)c2cc(C#CCc3ccccc3)cnc2O[C@@H]1CN(C)C(=O)C1CC1`: the “activation” value is -25.5%.

Regarding `C[C@H](CO)N1C[C@H](C)[C@@H](CN(C)C(=O)CC2CC2)Oc2cc(C#CC(C)(C)O)ccc2S1(=O)=O`, the “activation” value is 18%.

As for `COCC(=O)N(C)C[C@H]1Oc2cc(Br)ccc2S(=O)(=O)N([C@H](C)CO)C[C@H]1C`, the “activation” value is -3%.

For the molecule `Cc1c(P(=S)(c2ccccc2)c2ccccc2)[n+]2ccccc2n1C/C=C/c1ccccc1`, the “activation” value was 35.7%.

With `COc1cc2c(cc1OC)-c1cc(Nc3ccccc3Br)nc(=O)n1CC2`, the “activation” value was -12.7%.

Consider `CCNc1nc(C)nc2c1oc1ccccc12`, for which the “activation” value was -3.38%.

As to `O=C(COC(=O)c1ncc(Cl)c(Cl)c1Cl)NC1CCS(=O)(=O)C1` (stereo unspecified), the “activation” value was -6.54%.

On to `Fc1ccccc1-c1nnc2ccc3ccccc3n12`, for which the “activation” value was -4.34%.

Turning to `O=c1c2ccccc2nnn1Cc1ccccc1`, the “activation” value is -13.8%.

In the case of `CCc1nc2n[nH]c(N)c2c2c1CCCC2`, the “activation” value is 15.9%.

Regarding `COCCNc1nc(NCCCN2CCCC2=O)c2sccc2n1`, the “activation” value was 0.526%.

Turning to `CCCCOc1ccc(C2=NNC(=O)CC2)cc1`, the “activation” value was 2.01%.

Consider `CCc1cc2c(COC(=O)c3cccc(NS(C)(=O)=O)c3)cc(=O)oc2cc1O`, for which the “activation” value is -6.11%.

With `COCCNc1nc(Oc2ccc(C(N)=O)cc2)c2sccc2n1`, the “activation” value is -5.61%.

On to `CC(C)Cc1nc2n[nH]c(N)c2c2c1COC(C)(C)C2`, for which the “activation” value was 10.5%.

For `Cc1cc(C)c2oc(C(=O)Nc3ccc(S(=O)(=O)Nc4nccc(C)n4)cc3)cc(=O)c2c1`, the “activation” value is -2.17%.

With `O=C(N/N=C/c1ccc2c(c1)OCO2)c1ccc(Cl)cc1Cl`, the “activation” value is -15.4%.

Take `C=CCNC(=O)c1cc(-c2ccc3c(c2)OCO3)on1`: the “activation” value is -13.2%.

As for `COc1ccc(C2CC(=O)Nc3sc(=N)c4c(N)c(C#N)c(N)nc4c32)cc1OC` (stereo unspecified), the “activation” value was -7.45%.

For the molecule `Cc1ccsc1/C=N/n1c(-c2ccncc2)n[nH]c1=S`, the “activation” value was 1.74%.

Turning to `COCCNc1nc(N2CCCCC2)c2cnn(C)c2n1`, the “activation” value is 7.01%.

Turning to `COc1cc2c(cc1OC)C(Cc1ccc(O)cc1)NCC2` (stereo unspecified), the “activation” value was -1.37%.

For `COc1cc2c(cc1OC)C(Cc1ccc(O)cc1)N(C)CC2` (stereo unspecified), the “activation” value is -9.53%.

`c1ccc(-c2nc(NCC3CC3)nc3ccsc23)cc1`: the “activation” value was 7.35%.

For the molecule `CN1CCCCC(NC(=O)c2ccccc2)C1=O` (stereo unspecified), the “activation” value is 9.94%.

On to `Cc1nccn1-c1ncnc2sc3c(c12)CCCC3`, for which the “activation” value is -5.65%.

As for `COc1ccccc1CSc1nc2c(c(=O)n(C)c(=O)n2C)n1C`, the “activation” value is -8.58%.

Turning to `COC(=O)c1ccc(CNC(=O)CCc2c[nH]c3ccccc23)cc1`, the “activation” value was -10.2%.

Turning to `Cc1nnc2c(NCCC(C)C)nc3ccccc3n12`, the “activation” value was -2.67%.

Regarding `CCOC(=O)c1nc(NCc2cccnc2)c2ccccc2n1`, the “activation” value was -0.868%.

For `Cn1c(=O)n(Cc2ccccc2Br)c2ccccc21`, the “activation” value is 27.3%.

As to `CC(C)CCN1CC(O)=C(c2nc(-c3ccc(Cl)cc3)cs2)C1=N`, the “activation” value is 4.45%.

Turning to `C=CCNc1cc(C)oc(=O)c1C(=O)CCC`, the “activation” value is -6.6%.

As to `COc1ccccc1CNS(=O)(=O)c1cc(-c2cc(C)no2)ccc1C(C)C`, the “activation” value is -7.45%.

For `COc1ccccc1Cn1c(=O)oc2ccccc21`, the “activation” value is 1.4%.

On to `COc1ccc(CNC(=O)C2Cc3c(-c4cccc(F)c4)ccnc3O2)cc1OC` (stereo unspecified), for which the “activation” value was -55.6%.

Turning to `COc1ccc(CN2CCOC2=O)cc1OC`, the “activation” value is -14.9%.
